{"source": "PubChem BioAssay (Tox21)", "note": "“And” between values parts separate entries of the source, which are not always exact repeats. Identical values can stand only once. More than one record can exist for a structure, and the calls need not agree. The source made the active and inactive calls. A call without a number means that no potency is given here. Unless noted, calls come from the whole dose curve.", "data": [{"system": "thyroid hormone receptor (rat, GH3 cells)", "experiment": "qHTS assay to identify small molecule agonists of the thyroid receptor (TR) signaling pathway (AID 743066)", "details": "GH3.TRE-Luc cells, TR agonist luciferase, 24 h; series mostly up to 83.9 µM; activation: at the top concentration", "values": [{"smiles": "C=CCOC(=O)CC(C)C", "outcome": "inactive"}, {"smiles": "Cc1c(N(C)C)c(=O)n(-c2ccccc2)n1C", "outcome": "inactive"}, {"smiles": "Cc1cccc(Nc2cc(Cl)nc(SCC(=O)O)n2)c1C", "outcome": "inactive"}, {"smiles": "NC(=O)N/N=C/c1ccc([N+](=O)[O-])o1", "outcome": "inactive"}, {"smiles": "COc1cc2c(c(OC)c1OC)-c1ccc(OC)c(=O)cc1[C@@H](NC(C)=O)CC2", "outcome": "inactive"}, {"smiles": "NC(=O)N1c2ccccc2C=Cc2ccccc21", "outcome": "inactive"}, {"smiles": "COc1ccccc1O", "outcome": "inactive"}, {"smiles": "C=C(C)OC(C)=O", "outcome": "inactive"}, {"smiles": "COC1=CC(=O)C[C@@H](C)[C@]12Oc1c(Cl)c(OC)cc(OC)c1C2=O", "outcome": "inactive"}, {"smiles": "O=C(O)CN(CC(=O)O)CC(=O)O", "outcome": "inactive"}, {"smiles": "CCCCCCCCOc1ccc(C(=O)c2ccccc2)c(O)c1", "outcome": "inactive"}, {"smiles": "COc1cc(O)c(C(=O)c2ccccc2)cc1S(=O)(=O)O", "outcome": "inactive"}, {"smiles": "Cc1cnc(NC(=O)C2=C(O)c3ccccc3S(=O)(=O)N2C)s1", "outcome": "inactive"}, {"smiles": "c1ccc2[nH]c(-c3cscn3)nc2c1", "outcome": "inactive"}, {"smiles": "CCn1cc(C(=O)O)c(=O)c2ccc(C)nc21", "outcome": "inactive"}, {"smiles": "COCC(C)N", "note": "(stereo not given)", "outcome": "inactive"}, {"smiles": "CC(=O)CCC(C)C", "outcome": "inactive"}, {"smiles": "CCCCOCCOCCOC(C)=O", "outcome": "inactive"}, {"smiles": "N[C@@H](Cc1c[nH]c2ccc(O)cc12)C(=O)O", "outcome": "inactive"}, {"smiles": "CC(=O)OC/C=C(C)/C=C/C=C(C)/C=C/C1=C(C)CCCC1(C)C", "outcome": "inactive"}, {"smiles": "CC1=NN(c2ccccc2)C(=O)C1", "outcome": "inactive"}, {"smiles": "CCCCOC(=O)CCCCCCCCC(=O)OCCCC", "activation": "-0.0119% (inactive)"}, {"smiles": "CC(=O)/C=C/C1=C(C)CCCC1(C)C", "outcome": "inactive"}, {"smiles": "Cc1ccc(O)c(-n2nc3ccccc3n2)c1", "outcome": "inactive"}, {"smiles": "O=C(O)CCCCC1CCSS1", "note": "(stereo not given)", "outcome": "inactive"}, {"smiles": "OC[C@@H](O)[C@@H](O)[C@H](O)[C@H](O)CO", "outcome": "inactive"}, {"smiles": "CC(C)(C)NCC(O)c1ccc(O)c(CO)c1", "note": "(stereo not given)", "outcome": "inactive"}, {"smiles": "CC(C)(C)CC(C)(C)c1ccc(O)c(-n2nc3ccccc3n2)c1", "activation": "0% [at 95.2 µM] (inactive)"}, {"smiles": "CN(C)C=O", "outcome": "inactive"}, {"smiles": "CC1(C)O[C@@H]2[C@@H](CO[C@@]3(COS(N)(=O)=O)OC(C)(C)O[C@@H]23)O1", "activation": "1.11% (inactive)"}]}, {"target": "Estrogen receptor (Homo sapiens) (UniProt P03372)", "sequence (P03372 whole entry, looked up)": "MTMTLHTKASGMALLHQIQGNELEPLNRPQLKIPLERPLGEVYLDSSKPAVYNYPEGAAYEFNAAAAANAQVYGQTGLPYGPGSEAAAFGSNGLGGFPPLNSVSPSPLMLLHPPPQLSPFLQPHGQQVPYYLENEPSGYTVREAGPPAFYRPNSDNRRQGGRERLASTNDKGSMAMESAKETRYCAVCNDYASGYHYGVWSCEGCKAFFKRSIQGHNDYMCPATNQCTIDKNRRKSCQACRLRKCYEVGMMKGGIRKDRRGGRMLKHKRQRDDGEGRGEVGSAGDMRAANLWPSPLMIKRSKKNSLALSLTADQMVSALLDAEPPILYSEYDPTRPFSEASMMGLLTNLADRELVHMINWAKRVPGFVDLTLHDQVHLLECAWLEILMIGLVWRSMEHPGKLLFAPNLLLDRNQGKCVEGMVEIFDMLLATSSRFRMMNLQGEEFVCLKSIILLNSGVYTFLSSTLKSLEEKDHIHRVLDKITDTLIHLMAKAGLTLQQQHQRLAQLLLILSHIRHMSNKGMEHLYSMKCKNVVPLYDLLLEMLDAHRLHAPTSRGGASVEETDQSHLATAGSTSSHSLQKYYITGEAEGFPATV", "experiment": "qHTS assay to identify small molecule antagonists of the estrogen receptor alpha (ER-alpha) signaling pathway (AID 743069; active = well fitted curve in the direction sought with a large enough effect in the signal ratio in the repeat runs, not every such curve was filed as active; inconclusive = weak or mixed curves, or effect the other way; inactive = no such curve, though single readings can be large or run the other way; the % refers to the signal ratio; note: potency is the fitted concentration of half-maximal effect)", "details": "HEK293 ER-alpha-UAS-bla, beta-lactamase ratio, antagonist mode; series mostly up to 69.4 µM; activity, negative = inhibition: at the top concentration", "summary_of_the_method": "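Compound effects are measured against 17beta-estradiol stimulation in HEK293 cells with a UAS-controlled beta-lactamase reporter for ER-alpha. Exposure lasts 18 hr at 37C; LiveBLAzer B/G FRET substrate follows for 2 hr at room temperature.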", "values": [{"smiles": "C=CCOC(=O)CC(C)C", "Potency": "inactive"}, {"smiles": "Cc1c(N(C)C)c(=O)n(-c2ccccc2)n1C", "Potency": "inactive"}, {"smiles": "Cc1cccc(Nc2cc(Cl)nc(SCC(=O)O)n2)c1C", "Potency": "inactive"}, {"smiles": "NC(=O)N/N=C/c1ccc([N+](=O)[O-])o1", "Potency": "inactive"}, {"smiles": "COc1cc2c(c(OC)c1OC)-c1ccc(OC)c(=O)cc1[C@@H](NC(C)=O)CC2", "Potency": "15.3 nM [inhibitor] (active) and inactive"}, {"smiles": "NC(=O)N1c2ccccc2C=Cc2ccccc21", "Potency": "inactive"}, {"smiles": "COc1ccccc1O", "Potency": "inactive"}, {"smiles": "C=C(C)OC(C)=O", "Potency": "inactive"}, {"smiles": "COC1=CC(=O)C[C@@H](C)[C@]12Oc1c(Cl)c(OC)cc(OC)c1C2=O", "Potency": "10.7 µM [inconclusive] (active) and 5.45 µM [inconclusive] (active) and 6.92 µM [inhibitor] (active)"}, {"smiles": "O=C(O)CN(CC(=O)O)CC(=O)O", "Potency": "inactive"}, {"smiles": "CCCCCCCCOc1ccc(C(=O)c2ccccc2)c(O)c1", "Potency": "inactive"}, {"smiles": "COc1cc(O)c(C(=O)c2ccccc2)cc1S(=O)(=O)O", "Potency": "inactive"}, {"smiles": "Cc1cnc(NC(=O)C2=C(O)c3ccccc3S(=O)(=O)N2C)s1", "Potency": "inactive"}, {"smiles": "c1ccc2[nH]c(-c3cscn3)nc2c1", "Potency": "inactive"}, {"smiles": "CCn1cc(C(=O)O)c(=O)c2ccc(C)nc21", "Potency": "inactive"}, {"smiles": "COCC(C)N", "note": "(stereo not given)", "Potency": "inactive"}, {"smiles": "CC(=O)CCC(C)C", "activity, negative = inhibition": "17.3% (inactive)"}, {"smiles": "CCCCOCCOCCOC(C)=O", "Potency": "inactive"}, {"smiles": "N[C@@H](Cc1c[nH]c2ccc(O)cc12)C(=O)O", "Potency": "inactive"}, {"smiles": "CC(=O)OC/C=C(C)/C=C/C=C(C)/C=C/C1=C(C)CCCC1(C)C", "Potency": "inactive"}, {"smiles": "CC1=NN(c2ccccc2)C(=O)C1", "Potency": "inactive"}, {"smiles": "CCCCOC(=O)CCCCCCCCC(=O)OCCCC", "activity, negative = inhibition": "-9.91% (inactive)"}, {"smiles": "CC(=O)/C=C/C1=C(C)CCCC1(C)C", "Potency": "inactive"}, {"smiles": "Cc1ccc(O)c(-n2nc3ccccc3n2)c1", "Potency": "inactive"}, {"smiles": "O=C(O)CCCCC1CCSS1", "note": "(stereo not given)", "Potency": "inactive"}, {"smiles": "OC[C@@H](O)[C@@H](O)[C@H](O)[C@H](O)CO", "Potency": "inactive"}, {"smiles": "CC(C)(C)NCC(O)c1ccc(O)c(CO)c1", "note": "(stereo not given)", "activity, negative = inhibition": "17.8% (inactive)"}, {"smiles": "CC(C)(C)CC(C)(C)c1ccc(O)c(-n2nc3ccccc3n2)c1", "Potency": "inactive"}, {"smiles": "CN(C)C=O", "Potency": "inactive"}, {"smiles": "CC1(C)O[C@@H]2[C@@H](CO[C@@]3(COS(N)(=O)=O)OC(C)(C)O[C@@H]23)O1", "Potency": "inactive"}]}]}
